About 7,900 targets were measured; listed, in parts, are those with a hit and a random draw of the rest. About 0.6% of all pairs of compound and target were hits. Values without a mark were called inactive.
Columns and labels:
Experiment in all cases: log2 fold change, soluble protein after heating vs DMSO (PISA); higher = thermal stabilisation; K562 cells, 10 uM, 30 min; active = over 0.2 and 3.5 SD of the protein, either way, in both replicates (recomputed)
[1] = compound: CC1=C(C=C(C=C1)NC(=O)C2=CC(=CC=C2)C(C)(C)C#N)NC3=CC4=C(C=C3)N=CN(C4=O)C
How it was run: (§1)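 Aliquots of K562 cells (2×10^6 cells/mL) treated with 10 μM compound for 30 min were heated for 3 min over 48°C-58°C. After pooling and extraction in PBS with 0.5% NP-40 at 4°C, soluble protein from a 21,000xg, 90 min spin was quantified by TMTpro 16plex LC-MS/MS with channel sums equalised. Thermal stability is expressed against control samples, from duplicates, as a log2 fold change.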

[2] = compound: CC1=C(C=C(C=C1)NC(=O)C2=CC(=CC=C2)N(C)C)NC(=O)C3=CC=C(C=C3)O
How it was run: as §1

[3] = compound: CC1=CC=C(C=C1)SC2=C3C=C(SC3=CN=C2)C(=O)N
How it was run: as §1

[4] = compound: CC1=NC(=CC=C1)C2=C(N=C(N2)C(C)(C)C)C3=CC4=NC=CN=C4C=C3
How it was run: as §1

[5] = compound: CCCCN(Cc1ccc(C(=O)NO)cc1)C(=O)Nc1ccccc1 [Nexturastat A]
How it was run: as §1

[6] = compound: CCCS(=O)(=O)Nc1ccc(F)c(C(=O)c2c[nH]c3ncc(-c4ccc(Cl)cc4)cc23)c1F [vemurafenib]
How it was run: as §1

[7] = compound: CCCS(=O)(=O)Nc1ccc(F)c(C(=O)c2c[nH]c3ncc(Cl)cc23)c1F
How it was run: as §1

[8] = compound: CCCc1cc(C)[nH]c(=O)c1CNC(=O)c1cc(-c2ccnc(N3CCN(C)CC3)c2)cc2c1cnn2C(C)C
How it was run: as §1

[9] = compound: CCN(CC)Cc1ccc2cc(COC(=O)Nc3ccc(C(=O)NO)cc3)ccc2c1 [givinostat]
How it was run: as §1

[10] = compound: CCN(CCCOc1ccc2c(Nc3cc(CC(=O)Nc4cccc(F)c4)[nH]n3)ncnc2c1)CCOP(=O)(O)O [barasertib]
How it was run: as §1

[11] = compound: CC[C@@H]1C(=O)N(C)c2cnc(Nc3ccc(C(=O)NC4CCN(C)CC4)cc3OC)nc2N1C1CCCC1
How it was run: as §1

[12] = compound: CC[C@@H]1C(=O)N(C)c2cnc(Nc3ccc(C(=O)N[C@H]4CC[C@H](N5CCN(CC6CC6)CC5)CC4)cc3OC)nc2N1C(C)C [volasertib]
How it was run: as §1

[13] = compound: CC[C@H](C)N1C=C(C2=C(C=C(C=C21)C3=CN=C(C=C3)N4CCNCC4)C(=O)NCC5=C(C=C(NC5=O)C)C)C
How it was run: as §1

[14] = compound: CC[C@H](C)[C@@H](C(=O)N[C@@H]([C@@H](C)O)C(=O)N[C@@H](CC(C)C)C(=O)[C@]1(CO1)C)NC(=O)[C@H]([C@@H](C)CC)N(C)C(=O)C [epoxomicin]
How it was run: as §1

[15] = compound: CCn1c(C(=O)N(C2CC2)C2CC2)cc2c3c(ncn3C)c(Nc3cc(C)n(C)n3)nc21
How it was run: as §1

[16] = compound: CCn1cc(-c2ccnc3[nH]c(-c4cccc(CN(C)C)c4)cc23)c(-c2ccc(NC(=O)N(C)C)cc2)n1
How it was run: as §1

[17] = compound: CN(C)CC(=O)Nc1ccc2[nH]c(=O)c3ccccc3c2c1
How it was run: as §1

[18] = compound: CN(CCOC1=CC=C(C=C1)C[C@H]2C(=O)NC(=O)S2)C3=CC=CC=N3 (racemic) [rosiglitazone]
How it was run: as §1

[19] = compound: CN1C2=C(C3=C1C(=O)N(N=C3)CC4=CC(=CC=C4)N)SC(=C2)S(=O)C
How it was run: as §1

[20] = compound: CN1CCC(CNc2ccc3ncc(-c4cccc(OC(F)(F)F)c4)n3n2)CC1
How it was run: as §1

Sequence of UniProt P08047 (P08047 whole entry, looked up): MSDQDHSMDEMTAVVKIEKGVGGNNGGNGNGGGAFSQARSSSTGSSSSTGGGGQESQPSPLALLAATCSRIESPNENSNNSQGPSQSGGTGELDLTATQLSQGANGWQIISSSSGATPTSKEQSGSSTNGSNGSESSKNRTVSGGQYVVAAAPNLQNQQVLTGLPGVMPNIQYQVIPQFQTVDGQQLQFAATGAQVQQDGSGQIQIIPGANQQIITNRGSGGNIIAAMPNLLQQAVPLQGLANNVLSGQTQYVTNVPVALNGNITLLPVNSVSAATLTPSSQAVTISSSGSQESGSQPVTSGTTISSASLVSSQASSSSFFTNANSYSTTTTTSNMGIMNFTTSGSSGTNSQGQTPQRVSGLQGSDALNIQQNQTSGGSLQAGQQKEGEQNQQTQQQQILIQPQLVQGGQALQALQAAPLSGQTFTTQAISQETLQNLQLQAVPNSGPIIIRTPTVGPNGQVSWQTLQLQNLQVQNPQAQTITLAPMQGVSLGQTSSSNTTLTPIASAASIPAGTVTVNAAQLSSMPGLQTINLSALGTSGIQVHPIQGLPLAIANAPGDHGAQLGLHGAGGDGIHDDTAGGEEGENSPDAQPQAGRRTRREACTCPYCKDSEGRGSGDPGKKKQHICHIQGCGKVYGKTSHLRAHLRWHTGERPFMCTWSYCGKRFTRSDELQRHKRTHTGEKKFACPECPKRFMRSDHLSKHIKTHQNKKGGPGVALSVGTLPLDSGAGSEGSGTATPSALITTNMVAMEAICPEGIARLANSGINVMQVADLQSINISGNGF
Sequence of UniProt Q969G3 (Q969G3 whole entry, looked up): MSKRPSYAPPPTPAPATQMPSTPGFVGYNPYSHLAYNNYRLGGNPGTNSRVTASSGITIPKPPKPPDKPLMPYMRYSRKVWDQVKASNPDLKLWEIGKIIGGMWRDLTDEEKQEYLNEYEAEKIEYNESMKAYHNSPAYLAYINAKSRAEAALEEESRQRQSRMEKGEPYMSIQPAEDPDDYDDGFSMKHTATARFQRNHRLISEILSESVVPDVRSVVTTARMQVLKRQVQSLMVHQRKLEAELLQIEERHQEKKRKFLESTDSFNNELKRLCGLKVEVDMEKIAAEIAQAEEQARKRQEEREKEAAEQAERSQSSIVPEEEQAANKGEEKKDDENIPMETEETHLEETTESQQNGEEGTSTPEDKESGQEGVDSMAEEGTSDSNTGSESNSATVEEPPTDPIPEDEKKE
Sequence of UniProt P50225 (P50225 whole entry, looked up): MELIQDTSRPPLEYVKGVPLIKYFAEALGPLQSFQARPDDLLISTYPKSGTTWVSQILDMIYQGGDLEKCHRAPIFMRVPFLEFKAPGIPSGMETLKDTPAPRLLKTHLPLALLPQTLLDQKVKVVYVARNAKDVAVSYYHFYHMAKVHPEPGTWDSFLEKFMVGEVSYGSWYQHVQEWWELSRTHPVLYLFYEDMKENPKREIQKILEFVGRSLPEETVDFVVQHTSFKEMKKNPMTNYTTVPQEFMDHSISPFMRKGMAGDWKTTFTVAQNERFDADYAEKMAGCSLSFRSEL
Sequence of UniProt Q15527 (Q15527 whole entry, looked up): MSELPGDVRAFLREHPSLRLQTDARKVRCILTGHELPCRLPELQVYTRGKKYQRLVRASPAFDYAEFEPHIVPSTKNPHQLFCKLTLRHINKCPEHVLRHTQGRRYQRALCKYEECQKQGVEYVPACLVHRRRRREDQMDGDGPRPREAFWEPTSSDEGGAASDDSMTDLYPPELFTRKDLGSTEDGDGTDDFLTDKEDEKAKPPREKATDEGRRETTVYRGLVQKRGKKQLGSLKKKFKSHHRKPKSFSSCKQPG
Sequence of UniProt O95149 (O95149 whole entry, looked up): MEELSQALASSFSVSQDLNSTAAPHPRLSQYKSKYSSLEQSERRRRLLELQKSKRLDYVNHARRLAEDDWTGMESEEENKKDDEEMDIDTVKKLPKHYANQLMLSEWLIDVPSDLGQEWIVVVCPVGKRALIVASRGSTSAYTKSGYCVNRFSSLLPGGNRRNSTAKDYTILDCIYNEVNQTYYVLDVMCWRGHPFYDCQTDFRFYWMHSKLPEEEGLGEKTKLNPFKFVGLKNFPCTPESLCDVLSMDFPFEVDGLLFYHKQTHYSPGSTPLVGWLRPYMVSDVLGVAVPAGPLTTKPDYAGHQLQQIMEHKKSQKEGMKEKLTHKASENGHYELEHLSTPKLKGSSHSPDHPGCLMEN
Sequence of UniProt Q15582 (Q15582 whole entry, looked up): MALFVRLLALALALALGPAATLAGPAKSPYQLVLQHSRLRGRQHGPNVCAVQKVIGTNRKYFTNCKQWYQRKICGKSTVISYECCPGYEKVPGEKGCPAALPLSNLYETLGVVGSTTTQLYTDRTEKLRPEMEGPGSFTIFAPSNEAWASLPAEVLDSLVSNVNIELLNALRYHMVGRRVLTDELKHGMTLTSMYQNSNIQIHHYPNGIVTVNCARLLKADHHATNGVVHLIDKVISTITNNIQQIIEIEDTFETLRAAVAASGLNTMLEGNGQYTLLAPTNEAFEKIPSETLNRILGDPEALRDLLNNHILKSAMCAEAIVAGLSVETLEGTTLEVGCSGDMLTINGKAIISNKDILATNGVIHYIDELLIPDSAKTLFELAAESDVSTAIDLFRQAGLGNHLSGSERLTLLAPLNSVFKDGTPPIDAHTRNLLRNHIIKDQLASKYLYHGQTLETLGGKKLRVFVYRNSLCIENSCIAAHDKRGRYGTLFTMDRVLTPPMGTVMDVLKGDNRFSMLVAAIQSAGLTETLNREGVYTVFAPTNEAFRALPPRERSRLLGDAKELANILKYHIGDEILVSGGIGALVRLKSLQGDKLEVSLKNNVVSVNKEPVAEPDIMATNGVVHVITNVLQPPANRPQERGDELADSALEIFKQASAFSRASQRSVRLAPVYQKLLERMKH
Sequence of UniProt O00506 (O00506 whole entry, looked up): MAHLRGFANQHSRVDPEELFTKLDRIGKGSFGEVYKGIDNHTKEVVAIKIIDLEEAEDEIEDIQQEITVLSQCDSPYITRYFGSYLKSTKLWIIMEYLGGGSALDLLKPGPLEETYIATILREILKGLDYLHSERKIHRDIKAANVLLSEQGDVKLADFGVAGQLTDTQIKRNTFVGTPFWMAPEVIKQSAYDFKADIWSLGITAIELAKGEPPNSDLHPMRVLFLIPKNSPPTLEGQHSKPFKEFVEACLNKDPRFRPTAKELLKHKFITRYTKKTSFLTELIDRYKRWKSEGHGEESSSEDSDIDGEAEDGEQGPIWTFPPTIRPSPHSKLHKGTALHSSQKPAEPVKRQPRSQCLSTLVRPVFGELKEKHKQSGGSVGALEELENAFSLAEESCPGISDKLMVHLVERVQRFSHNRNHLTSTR
Sequence of UniProt Q13596 (Q13596 whole entry, looked up): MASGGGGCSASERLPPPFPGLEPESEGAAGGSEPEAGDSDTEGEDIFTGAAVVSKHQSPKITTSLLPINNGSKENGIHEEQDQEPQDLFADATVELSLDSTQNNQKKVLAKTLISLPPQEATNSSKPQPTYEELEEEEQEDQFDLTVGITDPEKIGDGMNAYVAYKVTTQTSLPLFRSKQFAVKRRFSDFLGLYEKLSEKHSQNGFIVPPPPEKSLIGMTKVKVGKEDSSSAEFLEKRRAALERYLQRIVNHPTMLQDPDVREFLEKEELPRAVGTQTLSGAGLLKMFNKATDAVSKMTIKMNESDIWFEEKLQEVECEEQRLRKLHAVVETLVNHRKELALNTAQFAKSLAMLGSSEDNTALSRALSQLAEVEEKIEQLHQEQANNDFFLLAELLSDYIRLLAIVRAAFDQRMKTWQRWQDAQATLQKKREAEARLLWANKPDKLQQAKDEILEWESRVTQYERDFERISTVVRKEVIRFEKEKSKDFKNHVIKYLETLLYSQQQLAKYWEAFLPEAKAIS

Target	log2 fold change [1]	log2 fold change [2]	log2 fold change [3]	log2 fold change [4]	log2 fold change [5]	log2 fold change [6]	log2 fold change [7]	log2 fold change [8]	log2 fold change [9]	log2 fold change [10]	log2 fold change [11]	log2 fold change [12]	log2 fold change [13]	log2 fold change [14]	log2 fold change [15]	log2 fold change [16]	log2 fold change [17]	log2 fold change [18]	log2 fold change [19]	log2 fold change [20]
SP1 (UniProt P08047)	0.023	-0.068	-0.067	-0.033	0.034	-0.017	-0.069	-0.018	-0.114	0.011	0.047	0.102	0	-0.032	0.007	-0.003	-0.042	-0.005	0.006	-0.063
SNUPN (UniProt O95149)	-0.078	0.052	0.013	0.026	-0.037	-0.024	-0.065	0.013	-0.017	0.024	-0.133	-0.296 (active)	0.014	-0.013	0.019	-0.076	0.003	-0.001	-0.01	-0.004
SURF2 (UniProt Q15527)	0.022	-0.007	0.035	-0.027	0.033	-0.037	-0.002	-0.029	0.013	0.035	-0.002	-0.046	0.014	0.04	-0.008	-0.078	0.037	0	-0.043	0.024
STK25 (UniProt O00506)	-0.102	0.014	-0.011	0.029	-0.006	-0.021	0.011	-0.052	0.056	0.025	-0.031	-0.107	0.024	0.033	-0.041	-0.008	-0.024	0.077	0.017	-0.216
SNX1 (UniProt Q13596)	-0.014	-0.001	-0.001	0.042	-0.025	0.002	0.083	-0.014	0.054	0.037	-0.135	-0.113	0.096	0.037	-0.096	-0.107	0.003	0.079	-0.029	-0.605 (active)
SMARCE1 (UniProt Q969G3)	-0.025	-0.058	-0.003	0.074	0.121	-0.123	0.085	-0.522	0.028	0.042	-0.006	-0.125	0.087	-0.033	-0.071	0.053	-0.036	-0.222	0.058	-0.045
TGFBI (UniProt Q15582)	-0.167	0.101	0.062	0.091	-0.082	0.157	-0.044	-0.255	-0.08	0.068	-0.089	-0.211	-0.044	-0.33	-0.026	0.068	-0.128	0.118	0.171	-0.142
SULT1A1 (UniProt P50225)	0.015	0.162	-0.022	0.025	-0.023	0.135	0.037	0.092	0.044	0.068	-0.159	-0.445 (active)	0.091	0.026	-0.056	-0.106	0.105	0.025	0.072	-0.208
SMCHD1 (UniProt A6NHR9)	-0.067	0	0.089	-0.039	0.126	0.057	0.141	0.155	0.101	-0.168	0.009	-0.326	0.098	-0.189	-0.015	-0.085	0.032	-0.118	-0.023	-0.144

Source: the supplement of paper PMC10849652
